Assay [1] in a line: Nuclear factor erythroid 2-related factor 2/antioxidant responsive element (Nrf2/ARE) small molecule agonists: luciferase reporter gene qHTS assay in human keratinocytes (AID 1919969). Further: nearly all actives have a fitted effect of over 35% in size. A general note: A reporter such as luciferase makes a cellular process visible.
The target in assay [2] is KiSS-1 receptor (Homo sapiens) (UniProt Q969F8). Briefly: Human kisspeptin (KISS1R) small molecule agonists, calcium flux assay in KISS1R-HEK293 cells (AID 1920064; active means well fitted activation curve with a large enough effect in the repeat runs). In outline:
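Calcium flux read-out: kinetic fluorescence at Ex/Em=480/540, 1 s intervals over 3 min, after pin-tool compound addition to dye-loaded KISS1R-HEK293 cells. Fifteen concentrations, triplicates.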
A general note: Calcium assays in cells follow changes in intracellular calcium, usually with a dye or a luminescent sensor.

The nature of assay [3]: G protein-coupled receptor (GPCR) small molecule agonists, calcium flux assay: HEK293 wild type cell line counter screen (AID 1920065). The method, boiled down:
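Agonist mode; 18 h seeding at 37 C, 1 h dye load at 37 C; compounds pinned from DMSO, ATP as positive control; kinetic fluorescence 480/540 nm, 3 min, 1 s reads; 15 concentrations, triplicate.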

Assay [4] can be described thus: p53 small molecule agonists, cell-based qHTS assay with human liver microsomes (AID 1963577). In outline: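 Cells carrying a p53-responsive bla reporter were rested 5 h (37 C, 5% CO2) before compound transfer. Human liver microsomes plus NADPH, 0.5 mg/mL final apiece, supplied metabolism during the 16 h 37 C exposure.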
On the technique in general: Quantitative high-throughput screening tests each substance at several concentrations.

Assay [5] is described as follows: p53 small molecule agonists, cell-based qHTS assay with rat liver microsomes (AID 1963578). The method, boiled down:
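Fluorescence from a beta-lactamase reporter under a p53 response element was measured after cells had been incubated 16 h at 37 C with test compound and rat liver microsomes plus NADPH (0.5 mg/mL final each).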

Assay [6] in a line: p53 small molecule agonists, cell-based qHTS assay with human liver microsomes: qHTS cell viability counter screen (AID 1963579). Further: nearly all actives have a fitted effect of over 45% in size. In outline: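 Seed p53RE-bla cells at 4,000 per well; incubate 5 h at 37 C; add compound, human liver microsomes and NADPH; incubate 16 h at 37 C; add CellTiter-Glo; after 30 min at room temperature, read luminescence.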
Assay [7] can be described thus: p53 small molecule agonists, cell-based qHTS assay with rat liver microsomes: qHTS cell viability counter screen (AID 1963580). Further: nearly all actives have a fitted effect of over 45% in size. In outline:
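Cytotoxicity counter screen: intracellular ATP read by CellTiter-Glo luminescence in the p53 reporter wells. HCT-116 p53RE-bla cells were treated for 16 h at 37 C alongside rat liver microsomes and NADPH, each 0.5 mg/mL final.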

Assay [8] in a line: p53 small molecule agonists, cell-based qHTS assay: qHTS cell viability counter screen (AID 1963581). Further: nearly all actives have a fitted effect of over 45% in size. The method, boiled down: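 Cytotoxicity read-out: ATP-based luminescence (CellTiter-Glo, 30 min RT) measured in the same wells as the p53 reporter assay, HCT-116 p53RE-bla cells, 16 h compound exposure at 37 C.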
Assay [9] can be described thus: p53 small molecule agonists, cell-based qHTS assay (AID 1963582; active means well fitted activation curve with a large enough effect in the signal ratio in the repeat runs, not every such curve was filed as active; the % refers to the signal ratio). In outline: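 Fluorescence intensity read-out of a beta-lactamase reporter under a p53 response element. Cells were exposed to DMSO-dissolved compounds for 16 h at 37 C, then developed with FRET substrate for 2 h at RT.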
Assay [10] has as its target 5-hydroxytryptamine receptor 2A (Homo sapiens) (UniProt P28223). The assay is described as follows: 5-hydroxytryptamine receptor 2A (HTR2A) small molecule antagonists, cell-based qHTS assay (AID 1963586). Further: nearly all actives have a fitted effect of over 45% in size. Further: potency means the concentration at half of the fitted maximal effect. The method, boiled down:
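CHO cells stably expressing human HTR2A were plated for 18 h at 37 C, then loaded with calcium dye for 1 h. Compounds were preincubated 5 min at room temperature before DOI (4 nM solution) was added. Kinetic fluorescence was read for 3 min.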

Assay [11] shares this target. Briefly: 5-hydroxytryptamine receptor 2A (HTR2A) small molecule agonists, cell-based qHTS assay (AID 1963587). Further: nearly all actives have a fitted effect of over 30% in size. The method, boiled down: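 Kinetic calcium-flux fluorescence (2 min, 1 sec intervals) after compound addition in agonist mode. HTR2A-CHO cells were cultured 18 h, then dye-loaded 1 h at 37 C.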
Assay [12] concerns the target Muscarinic acetylcholine receptor M1 (Homo sapiens) (UniProt P11229). Briefly: Cholinergic receptor muscarinic 1 (CHRM1) small molecule antagonists, cell-based qHTS assay (AID 1963588). Further: nearly all actives have a fitted effect of over 40% in size. The method, boiled down:
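Compounds were tested at 15 concentrations in three independent runs. Dye-loaded CHRM1-CHO cells were exposed 5 min at room temperature before stimulation by acetylcholine added at 50nM. Intracellular calcium was read kinetically on FDSS for 3 min.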

The target is the same in assay [13]. The assay is described as follows: Cholinergic receptor muscarinic 1 (CHRM1) small molecule agonists, cell-based qHTS assay (AID 1963589). Further: nearly all actives have a fitted effect of over 35% in size. The method, boiled down: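 Calcium flux read-out: kinetic fluorescence at 1 sec intervals after pin-tool compound addition to dye-loaded CHRM1-CHO cells (human M1). Agonist mode; 15 concentrations tested in triplicate independent runs.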

Assay [14] in a line: cAMP Responsive Elements (CRE) small molecule agonists, cell-based qHTS assay (AID 1963590). In outline: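 Beta-lactamase reporter readout: LiveBLAzer B/G FRET substrate, 2 h at room temperature, added after 3 h compound treatment of CRE-bla HEK 293T cells at 37 C/5% CO2.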
A short description of assay [15]: cAMP Responsive Elements (CRE) small molecule antagonists, cell-based qHTS assay (AID 1963591; active means well fitted inhibition curve with a large enough effect in the signal ratio in the repeat runs, not every such curve was filed as active; the % refers to the signal ratio). In outline:
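HEK293T CRE-bla; 18 h preincubation; compound pin-transfer; NKH477 0.25 uM final, 3 h, 37 C; LiveBLAzer FRET substrate 2 h RT.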

The target in assay [16] is Beta-2 adrenergic receptor (Homo sapiens) (UniProt P07550). The assay is described as follows: Adrenergic beta2 receptor (ADRB2) small molecule antagonists, cell-based qHTS assay (AID 1963592). Further: series mostly up to about 92 µM; nearly all actives have a fitted effect of over 50% in size. The method, boiled down: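 Assay format: CHO-ADRB2 cells, 18-20hr seeding at 37C/5% CO2, then compound plus 1nM isoproterenol agonist mix for 0.5hr RT. Homogeneous time-resolved fluorescence cAMP detection after 1hr, expressed as 665/615 nm ratio.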
Sequence of Beta-2 adrenergic receptor (Homo sapiens) (P07550 whole entry, looked up): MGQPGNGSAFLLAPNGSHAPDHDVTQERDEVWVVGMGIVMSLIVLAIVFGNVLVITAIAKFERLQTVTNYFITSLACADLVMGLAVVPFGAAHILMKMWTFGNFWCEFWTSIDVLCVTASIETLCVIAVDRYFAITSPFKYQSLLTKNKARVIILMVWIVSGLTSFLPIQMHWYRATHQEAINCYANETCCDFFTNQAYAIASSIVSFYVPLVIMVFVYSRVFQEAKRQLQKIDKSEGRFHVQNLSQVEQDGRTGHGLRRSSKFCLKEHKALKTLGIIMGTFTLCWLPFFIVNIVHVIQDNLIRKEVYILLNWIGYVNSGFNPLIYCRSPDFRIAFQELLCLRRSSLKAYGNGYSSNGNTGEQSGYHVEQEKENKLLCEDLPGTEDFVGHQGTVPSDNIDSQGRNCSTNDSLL

Assay [17] shares this target. The assay is described as follows: Adrenergic beta2 receptor (ADRB2) small molecule agonists, cell-based qHTS assay (AID 1963593).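 Further: CHO cells stably overexpressing human ADRB2.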 The method, boiled down: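 CHO cells stably over-expressing ADRB2 were plated overnight at 37C, then dosed with compounds plus a stimulation mix containing 100uM IBMX and 25uM Ro-20-1724 for 0.5hr at room temperature. cAMP was measured by HTRF competition, 1hr.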

Assay [18] concerns the target D(2) dopamine receptor (Homo sapiens) (UniProt P14416). The assay is described as follows: Dopamine D2 receptor (DRD2) small molecule agonists, cell-based qHTS assay (AID 1963594). Further: nearly all actives have a fitted effect of over 35% in size. In outline:
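cAMP accumulation in DRD2-HEK293 cells measured by HTRF after 1 h detection; compounds added 10 min before NKH477 (200nM […]) forskolin-analogue stimulation, 30 min at room temperature, with Ro20-1724 present at 0.1 mM final.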

For assay [19] the target is unchanged. The assay is described as follows: Dopamine D2 receptor (DRD2) small molecule antagonists, cell-based qHTS assay (AID 1963595; active means well fitted inhibition curve with a large enough effect in the signal ratio in the repeat runs, with a control signal flat; the % refers to the signal ratio). The method, boiled down: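 Human DRD2 antagonist qHTS measuring cAMP by HTRF. The cells are exposed to compound for 10 min, then to NKH477 (200 nM) and quinpirole (12 nM) for 30 min at RT, with Ro20-1724 (0.1 mM) present throughout.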

The target in assay [20] is Gonadotropin-releasing hormone receptor (Homo sapiens) (UniProt P30968). The assay is described as follows: Human gonadotropin-releasing hormone receptor (GnRHR) small molecule agonists, calcium flux assay in GnRHR-HEK293 cells (AID 1920063). Further: nearly all actives have a fitted effect of over 35% in size. The method, boiled down:
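Calcium-dye fluorescence, Ex/Em=480/540, recorded every 1 sec over 3 min after compound addition to GnRHR-HEK293 cells. Cells had been seeded 18 hours earlier and dye-loaded for 1 hour at 37 C. Fifteen concentrations, triplicates.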

SMILES strings stand for the structures. Values joined by “and” are separate entries in the source; they are usually repeats but may differ in a detail not shown here. Equal values may be shown once. Records with an inconclusive call do not appear. Active and inactive are the calls of the source. Unless noted, the call rests on the fitted dose curve.

Sequence of KiSS-1 receptor (Homo sapiens) (Q969F8 whole entry, looked up): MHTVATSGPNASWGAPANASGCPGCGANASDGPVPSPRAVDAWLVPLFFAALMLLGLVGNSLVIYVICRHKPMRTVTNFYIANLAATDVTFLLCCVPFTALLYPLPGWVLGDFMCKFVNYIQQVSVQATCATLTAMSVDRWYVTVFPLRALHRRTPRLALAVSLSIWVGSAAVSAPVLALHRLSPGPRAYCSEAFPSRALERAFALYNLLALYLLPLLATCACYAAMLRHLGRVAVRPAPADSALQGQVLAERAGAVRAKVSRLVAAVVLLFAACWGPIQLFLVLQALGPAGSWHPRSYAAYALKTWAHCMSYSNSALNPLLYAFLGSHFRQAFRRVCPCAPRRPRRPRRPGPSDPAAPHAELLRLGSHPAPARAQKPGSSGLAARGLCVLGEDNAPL
Sequence of D(2) dopamine receptor (Homo sapiens) (P14416 whole entry, looked up): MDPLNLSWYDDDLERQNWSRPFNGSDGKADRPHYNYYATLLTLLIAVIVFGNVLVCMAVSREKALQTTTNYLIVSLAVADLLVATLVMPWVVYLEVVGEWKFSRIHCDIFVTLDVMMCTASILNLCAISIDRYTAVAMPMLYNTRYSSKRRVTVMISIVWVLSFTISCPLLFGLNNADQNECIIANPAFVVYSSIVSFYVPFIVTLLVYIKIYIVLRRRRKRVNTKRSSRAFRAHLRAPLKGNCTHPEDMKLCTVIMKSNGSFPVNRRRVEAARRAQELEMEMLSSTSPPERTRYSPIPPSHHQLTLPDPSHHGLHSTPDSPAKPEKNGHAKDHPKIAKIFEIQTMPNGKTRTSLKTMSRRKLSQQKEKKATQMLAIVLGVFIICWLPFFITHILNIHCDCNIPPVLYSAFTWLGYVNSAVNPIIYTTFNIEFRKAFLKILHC
Sequence of Gonadotropin-releasing hormone receptor (Homo sapiens) (P30968 whole entry, looked up): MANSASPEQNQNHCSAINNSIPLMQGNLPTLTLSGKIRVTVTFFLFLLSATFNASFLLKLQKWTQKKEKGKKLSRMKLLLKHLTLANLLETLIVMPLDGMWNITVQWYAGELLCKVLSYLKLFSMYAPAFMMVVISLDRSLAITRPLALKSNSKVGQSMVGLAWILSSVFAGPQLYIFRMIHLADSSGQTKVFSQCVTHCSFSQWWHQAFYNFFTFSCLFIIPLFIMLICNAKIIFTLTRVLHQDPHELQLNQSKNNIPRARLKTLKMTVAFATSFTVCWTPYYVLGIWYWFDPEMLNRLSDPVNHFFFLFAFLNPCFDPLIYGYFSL
Sequence of Muscarinic acetylcholine receptor M1 (Homo sapiens) (P11229 whole entry, looked up): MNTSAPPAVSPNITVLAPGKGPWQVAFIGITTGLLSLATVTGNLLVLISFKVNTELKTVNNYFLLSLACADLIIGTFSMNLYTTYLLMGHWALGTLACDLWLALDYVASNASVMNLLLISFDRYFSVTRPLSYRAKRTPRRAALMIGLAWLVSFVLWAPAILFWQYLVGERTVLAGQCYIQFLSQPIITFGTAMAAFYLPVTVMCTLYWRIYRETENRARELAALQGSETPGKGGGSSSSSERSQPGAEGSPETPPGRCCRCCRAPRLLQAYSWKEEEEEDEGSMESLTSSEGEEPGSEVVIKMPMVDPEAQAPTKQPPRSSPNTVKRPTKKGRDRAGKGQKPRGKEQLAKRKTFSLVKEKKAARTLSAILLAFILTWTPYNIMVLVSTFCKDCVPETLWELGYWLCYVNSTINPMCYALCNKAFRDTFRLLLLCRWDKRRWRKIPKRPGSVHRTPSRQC
Sequence of 5-hydroxytryptamine receptor 2A (Homo sapiens) (P28223 whole entry, looked up): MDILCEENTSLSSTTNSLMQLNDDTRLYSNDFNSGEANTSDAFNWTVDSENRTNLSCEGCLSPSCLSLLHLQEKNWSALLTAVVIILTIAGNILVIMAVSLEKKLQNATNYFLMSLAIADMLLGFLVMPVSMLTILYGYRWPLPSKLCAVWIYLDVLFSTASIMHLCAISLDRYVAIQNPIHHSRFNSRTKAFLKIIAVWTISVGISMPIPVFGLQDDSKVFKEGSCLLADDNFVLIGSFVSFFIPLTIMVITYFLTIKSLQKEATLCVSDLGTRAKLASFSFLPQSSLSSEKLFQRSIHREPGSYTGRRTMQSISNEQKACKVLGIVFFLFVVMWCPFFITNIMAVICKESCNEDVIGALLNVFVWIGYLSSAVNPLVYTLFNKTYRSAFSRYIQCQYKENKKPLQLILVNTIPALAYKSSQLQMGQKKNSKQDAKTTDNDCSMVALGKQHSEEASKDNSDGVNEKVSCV

On to `CCCOCCC`, for which the Potency result in assay [1], in assay [2], in assay [3], in assay [4], in [5] and in assay [6] was “inactive” in each case. Also, the Potency result in assay [7], in assay [8], in assay [9], in assay [10], in assay [11] and in assay [12] was “inactive” each time. For the same molecule, the Potency result in assay [13], in assay [14], in assay [15], in assay [16], in [17] and in assay [18] was “inactive” throughout. For the same molecule, the Potency result in [19] was “inactive”.
As for `CC(C)CCOCCC(C)C`, the Potency entry in assay [20], in assay [2], in [3], in assay [4], in assay [5] and in [6] was “inactive” throughout. Moreover, the Potency result in assay [7], in assay [8], in assay [9], in assay [10], in assay [11] and in [12] was “inactive” in each case. The Potency entry in assay [13], in assay [14], in [16], in [17], in assay [18] and in [19] was “inactive” in each case.
For the molecule `CCCCOC(=O)CCS`, the Potency entry in assay [1], in assay [20], in [3], in assay [4], in assay [5] and in [6] was “inactive” each time. Besides, the Potency result in assay [7], in assay [8], in assay [9], in assay [10], in [11] and in [12] was “inactive” each time. Moreover, the Potency entry in assay [13], in assay [14], in assay [15], in assay [16], in assay [17] and in assay [18] was “inactive” in each case. Further, the Potency entry in assay [19] was “inactive”.
As to `O=C(Oc1ccccc1)c1ccc(O)cc1`, the Potency entry in assay [2], in assay [3], in [4], in assay [5], in assay [6] and in [7] was “inactive” each time. Moreover, the Potency result in assay [8], in assay [9], in assay [11], in assay [12], in assay [15] and in assay [16] was “inactive” throughout. In addition, the Potency result in assay [18] and in assay [19] was “inactive” each time. In addition, the Potency in assay [10] was 26.7 µM (active) and 13.3 µM (active).
For `CCN(CC)CC(=O)Oc1ccc(NC(C)=O)cc1`, the Potency entry in assay [1], in [20], in assay [3], in [4], in [5] and in assay [6] was “inactive” throughout. Besides, the Potency entry in assay [7], in assay [8], in assay [9], in assay [10], in [11] and in assay [12] was “inactive” each time. Also, the Potency result in assay [13], in [14], in assay [15], in [16], in assay [18] and in assay [19] was “inactive” each time.
Consider `CC1COc2ccccc2N1` (configuration not stated), for which the Potency entry in [20], in assay [2], in assay [3], in [4], in assay [5] and in [6] was “inactive” throughout. For the same molecule, the Potency result in [7], in [9], in [10], in [11], in assay [12] and in assay [13] was “inactive” in each case. In addition, the Potency entry in [14], in [15], in assay [16], in [17], in assay [18] and in assay [19] was “inactive” in each case.

These data come from PubChem BioAssay (Tox21).
